Records with an inconclusive call do not appear. Entries that show only a call come without a potency. Active and inactive are the calls of the source. Calls come from the whole dose curve.
Assay: p53 small molecule agonists, cell-based qHTS assay with rat liver microsomes (AID 1963578)
Conditions: HCT-116 p53RE-bla, beta-lactamase ratio, 16 h; series mostly up to 66 µM
Method in brief: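 p53RE-bla cells, 4,000/well, pre-incubated 5 h, then given compounds plus rat liver microsomes (0.5 mg/mL final) and NADPH (0.5 mg/mL final). Incubation 16 h at 37 C; beta-lactamase reporter read by LiveBLAzer fluorescence after 2 h at room temperature.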

SMILES	Potency
CCC(N)(CO)CO	inactive
CCCCOC(=O)CCS	inactive
CC(=O)S[C@H](C(=O)N[C@H]1Cc2ccccc2[C@H]2CCC[C@@H](C(=O)O)N2C1=O)C(C)C	inactive
CCCCCCCCCOS(=O)(=O)O	inactive
COC(=O)c1ccc([N+](=O)[O-])cc1	inactive
COC(=O)Cc1cccc2ccccc12	inactive
CCCCCCCCCCCC(=O)OC[C@@H](O)[C@H]1OC[C@H](OCCO)[C@H]1OCCO	inactive
CCCCCCCC(=O)OCCCCCC	inactive
CC(=O)NC(Cc1ccccc1)C(=O)O (stereo not drawn)	inactive
Cc1nc2ccccc2s1	inactive
CCO[Si](C)(C)OCC	inactive
Cc1nc(-c2ccc3c(c2)CCN(CCC2CCC(NC(=O)/C=C/c4ccc(F)cc4)CC2)CC3)no1 (stereo not drawn)	inactive
O=C(O)CCS	inactive
CCN(CC#N)c1cccc(C)c1	inactive
CC(C)(C)c1ccc(O)c(C(C)(C)C)c1	inactive
CC12CC3CC(C)(C1)CC(N)(C3)C2	inactive
O=C(/N=N/C(=O)OCc1ccccc1)OCc1ccccc1	inactive
CC(C)C(=O)O	inactive
c1ccc2cc3c4ccccc4c4ccccc4c3cc2c1	inactive
CO[Si](CCCNCCC[Si](OC)(OC)OC)(OC)OC	inactive

SMILES	Potency
CCCCCCCCS(=O)(=O)Cl	inactive
C=Cc1ccccn1	inactive
Nc1ccc(S(=O)(=O)Nc2ccc(Cl)nn2)cc1	inactive
COC(=O)c1ccccc1C(=O)O	inactive
CC(=O)SC[C@@H](C)C(=O)N1CCC[C@H]1C(=O)N[C@@H](Cc1ccccc1)C(=O)O	inactive
CCCCCCCCCCCCCC	inactive
COc1cc(/C=C/C(=O)O[C@H]2CC[C@]34C[C@]35CC[C@]3(C)[C@@H]([C@H](C)CCC=C(C)C)CC[C@@]3(C)[C@@H]5CC[C@H]4C2(C)C)ccc1O	inactive
CC/C=C\CCOC(=O)C(C)C	inactive
O=C1CC2CC1C1CCCC21 (stereo not drawn)	inactive
CC1CNCC(C)O1 (stereo not drawn)	inactive
Cc1ccc(C2OC[C@@H]3OC(c4ccc(C)cc4)O[C@H]([C@H](O)CO)[C@@H]3O2)cc1 (stereo partly drawn)	inactive
CCCCC(O)/C=C(C)/C=C/C=C/C(=O)N1CCCC1=O (stereo not drawn)	inactive
CC/C=C\CCO	inactive
O=C(O)c1cc(=O)[nH]c(=O)[nH]1	inactive
CC12CCC(C1)C(C)(C)C2O (stereo not drawn)	inactive
O=C(C(=O)c1ccccc1)c1ccccc1	inactive
CCOC(=O)c1cc(=O)c2c(OCC(COc3cccc4oc(C(=O)OCC)cc(=O)c34)OC(=O)[C@@H](N)CCCCN)cccc2o1	inactive
COc1ccc(C)cc1	inactive
O=S(=O)(O)CCN1CCN(CCO)CC1	inactive

Assay: p53 small molecule agonists, cell-based qHTS assay with human liver microsomes: qHTS cell viability counter screen (AID 1963579); note: nearly all actives have a fitted effect of over 45% in size
Conditions: p53RE-bla HCT-116 viability, ATP luminescence, 16 h, HLM; series mostly up to 66 µM
Method in brief: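 p53RE-bla cells, 4,000/well, dosed 5 hours after plating, with human liver microsomes (0.5 mg/mL final) plus NADPH (0.5 mg/mL final), 16 hours at 37 C. Viability read as CellTiter-Glo luminescence after 30 min at room temperature.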

SMILES	Potency
CCC(N)(CO)CO	inactive
CCCCOC(=O)CCS	inactive
CC(=O)S[C@H](C(=O)N[C@H]1Cc2ccccc2[C@H]2CCC[C@@H](C(=O)O)N2C1=O)C(C)C	inactive
CCCCCCCCCOS(=O)(=O)O	inactive
COC(=O)c1ccc([N+](=O)[O-])cc1	inactive
COC(=O)Cc1cccc2ccccc12	inactive
CCCCCCCCCCCC(=O)OC[C@@H](O)[C@H]1OC[C@H](OCCO)[C@H]1OCCO	inactive
CCCCCCCC(=O)OCCCCCC	inactive
CC(=O)NC(Cc1ccccc1)C(=O)O (stereo not drawn)	inactive
Cc1nc2ccccc2s1	inactive
CCO[Si](C)(C)OCC	inactive
Cc1nc(-c2ccc3c(c2)CCN(CCC2CCC(NC(=O)/C=C/c4ccc(F)cc4)CC2)CC3)no1 (stereo not drawn)	inactive
O=C(O)CCS	inactive
CCN(CC#N)c1cccc(C)c1	inactive
CC(C)(C)c1ccc(O)c(C(C)(C)C)c1	inactive
CC12CC3CC(C)(C1)CC(N)(C3)C2	inactive
O=C(/N=N/C(=O)OCc1ccccc1)OCc1ccccc1	inactive
CC(C)C(=O)O	inactive
c1ccc2cc3c4ccccc4c4ccccc4c3cc2c1	inactive
CO[Si](CCCNCCC[Si](OC)(OC)OC)(OC)OC	inactive

SMILES	Potency
CCCCCCCCS(=O)(=O)Cl	inactive
C=Cc1ccccn1	inactive
Nc1ccc(S(=O)(=O)Nc2ccc(Cl)nn2)cc1	inactive
COC(=O)c1ccccc1C(=O)O	inactive
CC(=O)SC[C@@H](C)C(=O)N1CCC[C@H]1C(=O)N[C@@H](Cc1ccccc1)C(=O)O	inactive
CCCCCCCCCCCCCC	inactive
COc1cc(/C=C/C(=O)O[C@H]2CC[C@]34C[C@]35CC[C@]3(C)[C@@H]([C@H](C)CCC=C(C)C)CC[C@@]3(C)[C@@H]5CC[C@H]4C2(C)C)ccc1O	inactive
CC/C=C\CCOC(=O)C(C)C	inactive
O=C1CC2CC1C1CCCC21 (stereo not drawn)	inactive
CC1CNCC(C)O1 (stereo not drawn)	inactive
Cc1ccc(C2OC[C@@H]3OC(c4ccc(C)cc4)O[C@H]([C@H](O)CO)[C@@H]3O2)cc1 (stereo partly drawn)	inactive
CCCCC(O)/C=C(C)/C=C/C=C/C(=O)N1CCCC1=O (stereo not drawn)	inactive
CC/C=C\CCO	inactive
O=C(O)c1cc(=O)[nH]c(=O)[nH]1	inactive
CC12CCC(C1)C(C)(C)C2O (stereo not drawn)	inactive
O=C(C(=O)c1ccccc1)c1ccccc1	inactive
CCOC(=O)c1cc(=O)c2c(OCC(COc3cccc4oc(C(=O)OCC)cc(=O)c34)OC(=O)[C@@H](N)CCCCN)cccc2o1	inactive
COc1ccc(C)cc1	inactive
O=S(=O)(O)CCN1CCN(CCO)CC1	inactive

— PubChem BioAssay (Tox21)
